# Gal4-VP16 FLuc = VP16 counterscreen qHTS for inhibitors of ROR gamma transcriptional activity. AID 2546, 2010. Drosophila S2 Gal4-VP16 UAS-luciferase, luminescence, 20 h. Potency, µM (top dose mostly 53.6 µM), usual class: inhibitors. actives 3.5% (n = 310,000);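 note: Gal4-VP16 expression switched on by copper sulfate through the metallothionein promoter; nearly all actives have a fitted effect of over 50% in size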
# B2AR arrestin = qHTS assay of beta-arrestin-biased ligands of beta2-adrenergic receptor; Beta-2 adrenergic receptor (Homo sapiens), P07550; beta-arrestin recruitment to beta2AR, cell-based reporter; Potency, µM (series often up to 46.1 µM), most hits filed as activators; actives 0.02% (n = 330,000); AID 492947, 2010; note: nearly all actives have a fitted effect of over 65% in size
# ELG1 DNA repair = qHTS screen for small molecules that inhibit ELG1-dependent DNA repair in human embryonic kidney (HEK293T) cells expressing luciferase-tagged ELG1 | AID 504467, 2011 | HEK293T ELG1-luciferase reporter, luminescence, 16 h; DNA damage induced by 5-fluorouridine | Potency, µM (doses to about 46.1 µM), actives largely listed as inhibitors | actives 2.3% (n = 330,000); note: nearly all actives have a fitted effect of over 55% in size
#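 Quantitative HTS, concentration-response format. 2,000 cells/well co-treated with 5-fluorouridine and compound, 16 hr in 5% CO2 at 37 °C; ONE-Glo luminescence read after 30 min.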
# TSHR antagonist = Antagonists of the Thyroid Stimulating Hormone Receptor: HTS campaign. TSHR-expressing cells, TSH-stimulated cAMP HTRF, 2 h; stronger effect = lower value. AID 504810, 2011. activity change, negative = inhibition, % at 11.5 µM. Thyrotropin receptor (Homo sapiens), P16473. actives 0.2% (n = 330,000);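 active = activity change below a set negative limit, meaning inhibition stronger than a set level, cut at about -70% in these data; inconclusive = activity change between two set negative limits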
# Target sequence (P16473 whole entry, looked up): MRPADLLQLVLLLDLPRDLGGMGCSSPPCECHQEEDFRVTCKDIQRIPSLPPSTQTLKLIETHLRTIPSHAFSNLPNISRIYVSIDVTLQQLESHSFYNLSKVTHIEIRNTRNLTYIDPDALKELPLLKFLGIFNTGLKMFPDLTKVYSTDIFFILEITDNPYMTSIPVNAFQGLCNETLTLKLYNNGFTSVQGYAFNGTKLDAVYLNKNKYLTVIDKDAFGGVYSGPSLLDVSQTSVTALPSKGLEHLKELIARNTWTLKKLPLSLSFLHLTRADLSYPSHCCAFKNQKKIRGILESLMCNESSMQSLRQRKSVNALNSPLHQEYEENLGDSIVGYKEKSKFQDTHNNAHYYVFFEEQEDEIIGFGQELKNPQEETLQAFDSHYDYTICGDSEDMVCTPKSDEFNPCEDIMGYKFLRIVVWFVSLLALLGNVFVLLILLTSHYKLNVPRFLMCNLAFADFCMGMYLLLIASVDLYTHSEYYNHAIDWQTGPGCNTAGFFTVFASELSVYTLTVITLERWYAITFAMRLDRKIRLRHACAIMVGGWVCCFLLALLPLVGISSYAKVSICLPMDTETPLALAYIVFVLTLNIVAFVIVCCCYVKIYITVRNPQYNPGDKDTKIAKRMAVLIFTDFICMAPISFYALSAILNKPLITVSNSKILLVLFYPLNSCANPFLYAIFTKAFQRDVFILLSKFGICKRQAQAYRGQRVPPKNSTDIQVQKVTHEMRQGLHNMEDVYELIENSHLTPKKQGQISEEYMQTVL
#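 Competitive HTRF cAMP read-out (cryptate anti-cAMP antibody, cAMP-d2; 30 min, room temperature) in freshly harvested TSHR cells. Compounds added before TSH at EC80 (4nM final), followed by 2 hours' incubation at 37 deg C.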
# RORgamma inh = qHTS for inhibitors of ROR gamma transcriptional activity; Nuclear receptor ROR-gamma (Mus musculus), P51450; Drosophila S2 Gal4-RORgamma UAS-luciferase reporter, 20 h; Potency, µM (titrated, usually from 53.6 µM), hits mostly inhibitors; actives 5.4% (n = 310,000); note: nearly all actives have a fitted effect of over 60% in size
#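 Luminescence from a UAS-regulated Photinus luciferase reporter in stably transfected Drosophila Schneider cells is measured; decreased signal marks ROR gamma inhibition. Fusion expression is induced by 700 uM copper sulfate for 20 hr.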
# Hits are given with their value; n = inactive; u = inconclusive; x = not tested or not shown; [ ] = remark or other dose. Only some compounds are listed: those with a hit (about 7.5% of all), similar ones and a draw of the others. Unless noted, calls come from the whole dose curve; as a rule, active = well fitted curve in the direction sought with a large enough effect; inconclusive = small, poorly fitted or top-dose-only effect, or another doubt; inactive = no such curve, though single readings can be large; an effect the other way counts as inactive or inconclusive.
SMILES,Gal4-VP16 FLuc,B2AR arrestin,ELG1 DNA repair,TSHR antagonist,RORgamma inh
Cc1csc(NC(=O)c2ccc3nc[nH]c3c2)n1,u,n,u,n,u
CN(C)c1ncc2ncc(=O)n(Cc3ccc(F)cc3)c2n1,n,x,x,x,n
N/C(=N\OC(=O)c1ccccc1Cl)c1ccccn1,14µM,n,u,n,6.3µM
Cc1ccc(NC(=S)NC(NC(=O)C(C)(C)C)C(Cl)(Cl)Cl)c(C)c1 (stereo unspecified),n,n,n,n,13µM
Cc1ccc(NC(=O)CCN2CCN(C)CC2)cc1,n,n,n,n,u
COc1ccc(/C=N/NC(=S)Nc2ccccc2)cc1COc1ccccc1F,3.16µM,n,n,n,2.24µM
O=C(NCCC(=O)N1CCCCCCC1)c1ccc(Cl)cc1,x,n,u,n,x
CCOc1ccc(-n2c(-c3ccc(OC)cc3)c[n+]3c2CCCCC3)cc1,2µM,n,u,n,11.2µM
OC1CCC(NC(=S)Nc2ccc(SC(F)F)cc2)CC1 (stereo unspecified),n,n,u,n,n
CCc1ccccc1NC(=S)NC1CC2CCCC(C1)N2Cc1cccs1 (stereo unspecified),u,n,n,n,11µM
O=C(N/N=C/c1ccc(-c2ccc(S(=O)(=O)Nc3ncccn3)cc2)o1)c1cc2ccccc2cc1O,n,n,n,n,n
CCCOc1cccc(C(=O)Nc2cccnc2)c1,n,n,n,n,n
COC(=O)NC(=S)Nc1ccc(Oc2ccc(Cl)cc2Cl)c(Cl)c1,u,n,n,n,2.2µM
O=C1CSC(c2ccccc2)N1Nc1nc(N2CCOCC2)nc(N2CCOCC2)n1 (stereo unspecified),n,n,6.5µM,n,n
Cc1ccc(NC(=O)CCCOc2ccccc2)cc1S(=O)(=O)N1CCOCC1,x,n,u,n,x
O=C(N/N=C/c1cc([N+](=O)[O-])ccc1O)c1cccc(N2CCCC2=O)c1,3.2µM,n,12µM,n,2.2µM
FC(F)Oc1ccc(-c2c[n+]3c(n2-c2ccccc2)CCCCC3)cc1,n,n,n,n,n
CC(C)CC(=O)NC(=S)Nc1ccccc1N1CCCC1,11µM,n,n,n,4µM
Cc1ccc(-n2nc3c(=O)n(CC(=O)NCCc4ccc(Cl)cc4)nc(C)c3c2C)cc1,13µM,n,n,n,n
O=C(Nc1ccccc1Cl)N(Cc1nc2ccccc2c(=O)[nH]1)Cc1cccs1,u,n,u,n,11µM
CC[C@H](C)[C@H](NC(=O)[C@H](C)NC(=O)CNC(=O)[C@H](CCCN=C(N)N)NC(=O)[C@H](C)NC(=O)[C@H](CC(C)C)NC(=O)[C@H](CCC(=O)O)NC(=O)[C@H](CC(C)C)NC(=O)[C@H](C)NC(=O)[C@@H](N)CCC(=O)O)C(=O)N[C@@H](Cc1ccccc1)C(=O)N[C@@H](CCC(N)=O)C(=O)N[C@@H](C)C(=O)O,n,x,x,x,n
C=CCC[C@H](Cc1ccc(F)cc1)C(=O)OC[C@@H](Cc1c[nH]c2ccccc12)NC(=O)[C@H](CC=C)CC(=O)N(CCO)Cc1ccccc1,x,n,16µM,n,x
O=C(NC1=NCCS1)C12CC3CC(C1)CC(C(=O)NC1=NCCS1)(C3)C2,n,n,23µM,n,n
O=C(Nc1ccc(NC(=S)NC(=O)c2cccs2)cc1)c1ccco1,n,n,n,n,11.2µM
O=C(NC(=S)Nc1ccccc1N1CCCC1)c1ccc(-c2cccc([N+](=O)[O-])c2)o1,n,n,15µM,n,n
SMILES,Gal4-VP16 FLuc,B2AR arrestin,ELG1 DNA repair,TSHR antagonist,RORgamma inh
CNc1ncc(C(=O)c2ccc(Br)cc2)s1,n,n,u,n,n
Cc1cc(C)c(S(=O)(=O)Nc2cccc(S(=O)(=O)NC3=NCCC3)c2)c(C)c1,n,n,n,n,n
S=C(Nc1ccc(Cl)cc1)NC1CC2CCCC(C1)N2C1CC1 (stereo unspecified),3.98µM,n,u,n,u
O=C(N/N=C/c1cccnc1)c1cccc(NC(=O)c2cccc(Br)c2)c1,n,n,n,n,n
Cc1sc2nc(SCC(=O)c3cc(C)n(CC4CCCO4)c3C)n(C(C)C)c(=O)c2c1C (stereo unspecified),11µM,n,n,n,u
O=C(Nc1ccc(N2CCN(C(=O)c3ccc(Cl)cc3)CC2)cc1)c1cc2ccccc2o1,n,n,u,n,n
CCCCCCCCCCCCCCCCCC(=O)NCC(COP(=O)([O-])OCC[N+](C)(C)C)OCC (stereo unspecified),x,x,x,n,x
